Consider six sequences from publication PMC11574364.

Common to all, as to test: protein domain microarray probed with biotinylated miRNA; Domain array: 20 mM Tris-HCl pH 7.4, 200 mM KCl, 0.2 mM EDTA, 0.05% NP40, 2 ug/ul heparin, overnight 4 C. ORF array: PBS pH 7.0 with RNase inhibitor, 100 ng RNA; high values mean tight binding
Common to all, as to conditions: ssRNA

Assay [1] addresses T1, RBM5 (Homo sapiens, UniProt P52756).
T1 sequence: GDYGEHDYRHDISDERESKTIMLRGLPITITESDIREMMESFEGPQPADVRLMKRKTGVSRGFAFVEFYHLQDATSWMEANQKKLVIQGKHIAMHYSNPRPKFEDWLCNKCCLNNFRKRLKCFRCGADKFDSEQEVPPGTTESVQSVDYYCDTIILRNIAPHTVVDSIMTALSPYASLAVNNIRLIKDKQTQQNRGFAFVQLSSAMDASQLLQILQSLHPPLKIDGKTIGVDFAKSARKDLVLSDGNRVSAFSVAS

Assay [2] has as its target T2, RKHD4(1-2) (Homo sapiens, UniProt A1L020).
T2 sequence: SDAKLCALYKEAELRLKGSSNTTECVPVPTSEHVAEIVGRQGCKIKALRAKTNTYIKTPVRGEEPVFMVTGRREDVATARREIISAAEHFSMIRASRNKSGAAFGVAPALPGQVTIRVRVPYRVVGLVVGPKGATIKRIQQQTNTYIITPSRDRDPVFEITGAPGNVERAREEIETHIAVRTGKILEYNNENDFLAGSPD

Assay [3] addresses T3, SRP46 (Homo sapiens, UniProt Q9BRL6).
T3 sequence: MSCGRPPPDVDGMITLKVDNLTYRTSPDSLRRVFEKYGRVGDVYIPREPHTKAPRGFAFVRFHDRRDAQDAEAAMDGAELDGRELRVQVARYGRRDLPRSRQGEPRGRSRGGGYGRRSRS

Assay [4] has as its target PPIE (Homo sapiens, UniProt Q9UNP9).
Assay [5] concerns the target ADAD1 (Homo sapiens, UniProt Q96M93).
For assay [6], the target named is T4, SFRS5 (Homo sapiens, UniProt Q13243).
T4 sequence: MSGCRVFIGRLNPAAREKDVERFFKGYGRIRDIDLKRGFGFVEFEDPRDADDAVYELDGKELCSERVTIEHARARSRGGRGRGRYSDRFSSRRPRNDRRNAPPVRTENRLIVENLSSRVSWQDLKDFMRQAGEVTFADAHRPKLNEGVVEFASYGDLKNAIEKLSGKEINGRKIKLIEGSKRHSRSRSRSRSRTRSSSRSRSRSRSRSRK

Assay [7] has as its target RBMXL2 (Homo sapiens, UniProt O75526).
Assay [8] concerns the target T5, ANKHD1 (Homo sapiens, UniProt Q8IWZ3).
T5 sequence: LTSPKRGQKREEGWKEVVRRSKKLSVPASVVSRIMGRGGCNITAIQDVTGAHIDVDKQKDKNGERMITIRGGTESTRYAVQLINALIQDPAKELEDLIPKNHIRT

Assay [9] addresses T6, RBM34 (Homo sapiens, UniProt P42696).
T6 sequence: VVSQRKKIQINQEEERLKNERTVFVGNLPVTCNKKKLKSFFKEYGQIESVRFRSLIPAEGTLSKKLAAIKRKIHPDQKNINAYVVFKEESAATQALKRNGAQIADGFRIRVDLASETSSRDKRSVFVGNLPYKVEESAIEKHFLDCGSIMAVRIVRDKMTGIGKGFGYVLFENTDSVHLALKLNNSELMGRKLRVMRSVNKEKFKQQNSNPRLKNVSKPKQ

The target of assay [10] is SF3B4 (Homo sapiens, UniProt Q15427).
Assay [11] deals with T7, SFRS15 (Homo sapiens, UniProt O95104).
T7 sequence: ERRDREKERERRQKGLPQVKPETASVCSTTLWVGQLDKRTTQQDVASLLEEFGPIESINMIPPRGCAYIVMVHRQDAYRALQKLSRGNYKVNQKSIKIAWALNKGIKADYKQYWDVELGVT

For assay [12], the target named is RBMY1D / RBMY1E (Homo sapiens, UniProt P0DJD3).
In assay [13] the target is SF2 (Homo sapiens, UniProt Q07955).
Assay [14] deals with PTBP2 (Homo sapiens, UniProt Q9UKA9).
Assay [15] has as its target SR140 (Homo sapiens, UniProt O15042).
Assay [16] deals with T8, RBM22 (Homo sapiens, UniProt Q9NW64).
T8 sequence: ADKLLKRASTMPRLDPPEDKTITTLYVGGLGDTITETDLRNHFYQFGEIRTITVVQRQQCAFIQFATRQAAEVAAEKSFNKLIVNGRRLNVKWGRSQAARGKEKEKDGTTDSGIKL

In assay [17] the target is RBPMS2 (Homo sapiens, UniProt Q6ZRY4).
The target of assay [18] is T9, SFRS3 (Homo sapiens, UniProt P84103).
T9 sequence: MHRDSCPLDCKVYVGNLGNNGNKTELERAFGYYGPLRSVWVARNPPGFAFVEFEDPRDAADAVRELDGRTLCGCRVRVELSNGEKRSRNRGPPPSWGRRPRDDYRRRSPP

The target in assay [19] is T10, TRSPAP1 (Homo sapiens, UniProt Q9NX07).
T10 sequence: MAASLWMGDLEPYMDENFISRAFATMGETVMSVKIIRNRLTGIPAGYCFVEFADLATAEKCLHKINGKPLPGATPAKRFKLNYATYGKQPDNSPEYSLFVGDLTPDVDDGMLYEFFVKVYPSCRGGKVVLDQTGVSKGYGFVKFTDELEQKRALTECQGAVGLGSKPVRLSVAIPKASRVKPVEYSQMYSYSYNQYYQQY

Assay [20] concerns the target PRPF8 (Homo sapiens, UniProt Q6P2Q9).

Chain of PRPF8 (Q6P2Q9 965-1100): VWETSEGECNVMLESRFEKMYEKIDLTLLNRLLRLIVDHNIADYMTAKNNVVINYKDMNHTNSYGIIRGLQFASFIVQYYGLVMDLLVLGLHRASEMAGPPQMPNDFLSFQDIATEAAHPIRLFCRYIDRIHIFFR
Chain of ADAD1 (Q96M93 77-182): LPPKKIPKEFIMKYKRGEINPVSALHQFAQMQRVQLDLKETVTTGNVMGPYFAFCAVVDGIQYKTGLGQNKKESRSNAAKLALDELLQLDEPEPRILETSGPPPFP
Chain of PPIE (Q9UNP9 1-110): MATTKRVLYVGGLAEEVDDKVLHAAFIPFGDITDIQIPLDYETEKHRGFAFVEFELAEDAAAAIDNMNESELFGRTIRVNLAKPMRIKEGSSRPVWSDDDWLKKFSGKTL
Chain of RBPMS2 (Q6ZRY4 10-130): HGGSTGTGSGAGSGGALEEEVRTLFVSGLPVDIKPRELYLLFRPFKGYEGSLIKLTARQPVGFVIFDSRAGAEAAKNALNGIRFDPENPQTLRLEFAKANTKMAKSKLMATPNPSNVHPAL
Chain of SF3B4 (Q15427 1-200): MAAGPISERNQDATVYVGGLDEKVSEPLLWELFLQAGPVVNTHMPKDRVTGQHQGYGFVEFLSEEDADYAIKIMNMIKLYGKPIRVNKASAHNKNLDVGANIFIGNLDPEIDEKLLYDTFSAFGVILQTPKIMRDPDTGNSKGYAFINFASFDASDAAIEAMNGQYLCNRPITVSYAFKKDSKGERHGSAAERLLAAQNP
Chain of RBMY1D / RBMY1E (P0DJD3 1-110): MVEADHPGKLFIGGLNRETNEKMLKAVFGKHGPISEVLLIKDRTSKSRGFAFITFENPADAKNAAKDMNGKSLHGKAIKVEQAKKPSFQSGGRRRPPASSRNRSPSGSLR
Chain of PTBP2 (Q9UKA9 40-531): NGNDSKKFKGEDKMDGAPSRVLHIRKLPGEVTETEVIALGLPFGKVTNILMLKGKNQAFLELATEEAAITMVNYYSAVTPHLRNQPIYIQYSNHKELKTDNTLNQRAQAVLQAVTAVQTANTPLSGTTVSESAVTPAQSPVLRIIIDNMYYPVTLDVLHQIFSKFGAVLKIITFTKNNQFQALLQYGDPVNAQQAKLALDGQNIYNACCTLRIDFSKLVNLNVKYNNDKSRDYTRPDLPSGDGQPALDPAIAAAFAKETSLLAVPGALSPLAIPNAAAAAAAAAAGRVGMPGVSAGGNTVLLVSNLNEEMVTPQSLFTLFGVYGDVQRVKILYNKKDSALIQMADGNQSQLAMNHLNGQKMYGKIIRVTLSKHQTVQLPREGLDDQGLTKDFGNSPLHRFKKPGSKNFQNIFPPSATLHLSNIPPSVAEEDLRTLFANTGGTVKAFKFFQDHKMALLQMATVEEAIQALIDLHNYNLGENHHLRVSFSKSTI
Chain of RBMXL2 (O75526 1-110): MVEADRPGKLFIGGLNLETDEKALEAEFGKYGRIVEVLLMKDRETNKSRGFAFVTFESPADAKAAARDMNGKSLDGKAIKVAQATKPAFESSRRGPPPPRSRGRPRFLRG
Chain of SF2 (Q07955 1-220): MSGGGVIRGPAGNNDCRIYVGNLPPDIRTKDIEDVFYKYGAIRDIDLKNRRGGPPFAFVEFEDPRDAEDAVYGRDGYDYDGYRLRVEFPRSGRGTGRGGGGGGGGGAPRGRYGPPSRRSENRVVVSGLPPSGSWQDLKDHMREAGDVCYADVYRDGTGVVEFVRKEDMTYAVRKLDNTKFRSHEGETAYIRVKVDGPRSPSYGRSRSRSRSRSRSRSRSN
Chain of SR140 (O15042 250-375): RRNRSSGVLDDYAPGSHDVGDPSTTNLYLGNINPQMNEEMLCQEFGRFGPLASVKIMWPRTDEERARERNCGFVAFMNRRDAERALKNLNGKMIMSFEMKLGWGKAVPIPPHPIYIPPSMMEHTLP

Consider AGAGGUAGUAGGUUGCAUAGUU, for which the binding signal was found to be 1310 ± 32.6 fluorescence intensity in assay [1]; 1980 ± 164 fluorescence intensity in [2]; 1390 ± 35.5 fluorescence intensity in assay [3]; 817 ± 64.4 fluorescence intensity in [4]; 65 ± 1.55 fluorescence intensity in assay [5]; 151 ± 12.7 fluorescence intensity in assay [6]. In addition, the binding signal came out at 2569 ± 8.99 fluorescence intensity in assay [7]; 37.7 ± 0.622 fluorescence intensity in assay [8]; 148 ± 10.7 fluorescence intensity in assay [9]; 1440 ± 72.2 fluorescence intensity in [10]; 153 ± 14.1 fluorescence intensity in assay [11]; 2080 ± 121 fluorescence intensity in assay [12]. Also, the binding signal in [13] came out at 925 ± 29.4 fluorescence intensity; in assay [14], 96.6 ± 13.3 fluorescence intensity; in assay [15], 142.1 ± 1.25 fluorescence intensity; in assay [16] it was 71.81 ± 0.233 fluorescence intensity; in assay [17] it was 1780 ± 12.1 fluorescence intensity; in assay [18] it was 324.4 ± 0.806 fluorescence intensity. In addition, the binding signal in [19] was determined as 351 ± 8.57 fluorescence intensity.

Take UGAGGUAGUAGGUUGUAUGGUU: the binding signal in [1] was found to be 930 ± 19.2 fluorescence intensity; in assay [2], 1640 ± 102 fluorescence intensity; in assay [3] it was 1040 ± 52.8 fluorescence intensity; in assay [20], 22 ± 1.98 fluorescence intensity; in assay [4], 958 ± 40.9 fluorescence intensity; in assay [5] it was 97.885 ± 0.0354 fluorescence intensity. For the same sequence, the binding signal was 155 ± 8.02 fluorescence intensity in assay [6]; 1440 ± 338 fluorescence intensity in assay [7]; 53.6 ± 1.31 fluorescence intensity in assay [8]; 153 ± 25.5 fluorescence intensity in assay [9]; 638.1 ± 5.52 fluorescence intensity in assay [10]; 154.2 ± 0.983 fluorescence intensity in [11]. The binding signal in assay [12] is 1480 ± 96.8 fluorescence intensity; in assay [13], 700 ± 28 fluorescence intensity; in [14], 147 ± 8.05 fluorescence intensity; in assay [15], 80.2 ± 12.3 fluorescence intensity; in [16], 113.1 ± 0.177 fluorescence intensity; in assay [17] it was 434 ± 21.2 fluorescence intensity. Also, the values for the binding signal in [18] and in assay [19] were 235 ± 17.9 fluorescence intensity and 269 ± 24.3 fluorescence intensity, respectively.

Regarding UGAGGUAGUAGGUUGUGUGGUU, the binding signal in assay [1] turned out to be 858 ± 19.2 fluorescence intensity; in [2] it was 1430 ± 37.1 fluorescence intensity; in [3], 1046 ± 4.09 fluorescence intensity; in assay [4], 1030 ± 108 fluorescence intensity; in assay [5], 157 ± 3.28 fluorescence intensity; in assay [6] it was 215 ± 3.13 fluorescence intensity. Besides, the binding signal in assay [7] is 1610 ± 44.5 fluorescence intensity; in assay [8], 101 ± 1.94 fluorescence intensity; in assay [9], 228 ± 3.75 fluorescence intensity; in [10], 1290 ± 27 fluorescence intensity; in assay [11], 289 ± 27.3 fluorescence intensity; in [12], 1420 ± 19.5 fluorescence intensity. The binding signal in [13] turned out to be 895.8 ± 6.29 fluorescence intensity; in [14], 166 ± 17.3 fluorescence intensity; in assay [15], 149 ± 8.63 fluorescence intensity; in assay [16], 126 ± 31.8 fluorescence intensity; in [17] it was 515 ± 10.3 fluorescence intensity; in assay [18], 276 ± 12.7 fluorescence intensity. In assay [19], this sequence returned a binding signal of 332 ± 22.4 fluorescence intensity.

Regarding CAGUGCAAUGAUGAAAGGGCAU, the binding signal in assay [1] is 593 ± 12.6 fluorescence intensity; in assay [2], 1280 ± 81.8 fluorescence intensity; in [3], 797 ± 34.1 fluorescence intensity; in [20] it was 31.6 ± 16.2 fluorescence intensity; in [4] it was 451 ± 19.3 fluorescence intensity; in [5] it was 44.5 ± 2.96 fluorescence intensity. Further, the binding signal in assay [6] is 151 ± 10.5 fluorescence intensity; in [7], 1800 ± 20.8 fluorescence intensity; in assay [8], 27.3 ± 0.926 fluorescence intensity; in assay [9], 102 ± 9.41 fluorescence intensity; in assay [10], 1680 ± 98.9 fluorescence intensity; in [11], 141 ± 12.5 fluorescence intensity. Also, the binding signal in [12] amounted to 1280 ± 58.5 fluorescence intensity; in [13], 702.4 ± 1.9 fluorescence intensity; in assay [14] it was 55.4 ± 5.87 fluorescence intensity; in [15], 43.9 ± 3.02 fluorescence intensity; in assay [16] it was 52.6 ± 1.44 fluorescence intensity; in [17], 1650 ± 53.9 fluorescence intensity. Further, the binding signal amounted to 219 ± 8.61 fluorescence intensity in assay [18] and 84.1 ± 10.6 fluorescence intensity in assay [19].

Consider UAGCUUAUCAGACUGAUGUUGA, for which the binding signal came out at 21.2 ± 2.33 fluorescence intensity in assay [1]; 932 ± 115 fluorescence intensity in [2]; 41.5 ± 2.43 fluorescence intensity in assay [3]; 91.8 ± 5.98 fluorescence intensity in assay [4]; 826.37 ± 0.587 fluorescence intensity in assay [7]; 700 ± 28.6 fluorescence intensity in [10]. Further, the binding signal in [11] amounted to 22.3 ± 2.16 fluorescence intensity; in assay [12], 817.2 ± 6.26 fluorescence intensity; in assay [13], 126 ± 12.9 fluorescence intensity; in assay [14], 23.2 ± 6.02 fluorescence intensity; in assay [15], 21.9 ± 3.08 fluorescence intensity; in [17] it was 37.6 ± 9.28 fluorescence intensity. In addition, the values for the binding signal in assay [18] and in [19] were 34.7 ± 4.07 fluorescence intensity and 45.5 ± 1.42 fluorescence intensity, respectively.

With UGAGGUAGUAGGUUGUAUAGUU, the binding signal in assay [1] is 356 ± 13.4 fluorescence intensity; in assay [2] it was 1130 ± 28.7 fluorescence intensity; in [3], 208 ± 90.3 fluorescence intensity; in [20], 25.3 ± 8.73 fluorescence intensity; in assay [4], 232 ± 2.04 fluorescence intensity; in [5], 23.1 ± 6.46 fluorescence intensity. Moreover, the binding signal is 867 ± 9.01 fluorescence intensity in assay [7]; 21.6 ± 2.06 fluorescence intensity in assay [8]; 40.9 ± 12.8 fluorescence intensity in assay [9]; 346 ± 11.8 fluorescence intensity in assay [10]; 46.2 ± 1.86 fluorescence intensity in assay [11]; 892 ± 33.6 fluorescence intensity in assay [12]. For the same sequence, the binding signal was 70.4 ± 4.98 fluorescence intensity in assay [13]; 49.5 ± 9.89 fluorescence intensity in assay [14]; 32 ± 0.467 fluorescence intensity in assay [15]; 25.7 ± 2.21 fluorescence intensity in [16]; 118 ± 2.62 fluorescence intensity in assay [17]; 37.7 ± 9.2 fluorescence intensity in assay [18]. Further, the binding signal in [19] came out at 79.2 ± 10.3 fluorescence intensity.
